# Bioassay records deposited in PubChem BioAssay by several laboratories.
# Shown is part of a subset that was picked to be rich in hits.
# hDAT+cocaine: changed human dopamine transporter uptake under cocaine IC80 | Q01959 | LLC-PK1 hDAT cells, [14C]-dopamine uptake with cocaine IC80; actives deviate in either direction | B-score at 10 µM | 110,000 compounds, 1.3% hits | AID 449768;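 active = Z score or B-score, a plate-position-corrected score, falls beyond the plate's 99.7% confidence bounds, in either direction; inactive = both scores lie inside the 99.7% bounds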;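 also: scored against the spread of the other compound wells on the same plate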
# ROCK2 inh: blocks human Rho kinase 2 activity | inhibition, % at 6 µM | AID 604 | purified ROCK2, Kinase-Glo ATP depletion luminescence | 60,000 compounds, 0.35% hits;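 active = inhibition above the screen-wide mean inhibition plus 3 SD, cut at about 18% in these data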;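 also: plate controls were DMSO wells for no effect and Y-27632 control wells after no-enzyme background subtraction for full effect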
# D1 mod: D1 dopamine receptor (human) allosteric modulation; P21728; HEK293 D1, CRE-luciferase, dopamine EC30 potentiation; actives deviate in either direction; B-score at 10 µM; 58,000 compounds, 5.9% hits;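 active = luminescence count or its row- and column-corrected plate score outside the 99.7% band of the plate's sample wells, on either side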
# PKA inh: PKA (human) kinase inhibition. PKA Kemptide phosphorylation, Kinase-Glo ATP luminescence. 65,000 compounds, 0.1% hits. AID 524. inhibition, % at 6 µM;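 active = inhibition above the screen-wide mean inhibition plus 3 SD, cut at about 21% in these data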
# JNK3 inh: inhibitors of human JNK3 kinase. 60,000 compounds, 0.61% hits. AID 746. P53779. purified JNK3 kinase activity, HTS. inhibition, % at 8 µM; in the data active = inhibition above about 17%;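 also: 0% = DMSO and 100% = reference inhibitor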
# Target sequence (P53779 whole entry, looked up): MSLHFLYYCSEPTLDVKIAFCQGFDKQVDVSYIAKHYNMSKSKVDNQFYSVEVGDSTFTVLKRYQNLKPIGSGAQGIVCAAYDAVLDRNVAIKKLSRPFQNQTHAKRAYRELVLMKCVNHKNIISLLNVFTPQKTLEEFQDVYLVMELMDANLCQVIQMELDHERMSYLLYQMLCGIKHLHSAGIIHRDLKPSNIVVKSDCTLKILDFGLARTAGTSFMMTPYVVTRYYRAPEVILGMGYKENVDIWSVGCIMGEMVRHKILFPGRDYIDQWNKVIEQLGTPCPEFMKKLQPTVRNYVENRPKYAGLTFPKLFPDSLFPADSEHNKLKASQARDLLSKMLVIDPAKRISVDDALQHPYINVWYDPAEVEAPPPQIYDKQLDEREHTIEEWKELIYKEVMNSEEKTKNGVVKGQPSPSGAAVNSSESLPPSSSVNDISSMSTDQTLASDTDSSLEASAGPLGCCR
# Starred values were filed as active, the others as inactive; · = no result given.
SMILES,hDAT+cocaine,ROCK2 inh,D1 mod,PKA inh,JNK3 inh
COc1ccc(Nc2nc(C)c3ccccc3n2)cc1,-1.19,1.3,0.301,3.3,-4.1
O=C(Nc1cnc2ccccc2c1)c1ccco1,-0.288,-1.4,-4.46*,-4.4,6.7
O=C(Nc1cccc(-c2nc3ccccc3[nH]2)c1)c1cccc(NC(=O)c2ccco2)c1,-0.975,12.9,-0.732,9.4,18.9*
CC1CCCCC1NS(=O)(=O)c1ccc(-n2cnnn2)cc1 (configuration not stated),0.0419,-12.4,-2.48*,-0.3,-3.0
Nc1ccc(-c2nc3c(Cl)cc(N)cc3[nH]2)cc1,1.7,-4.5,-2.62*,-5.7,-35.7
COc1ccc(-c2nnc(CSc3nc4ccccc4c(=O)n3C)o2)cc1OC,1.45,4.5,8.47*,7.2,-1.4
COc1cccc(C2CC(c3ccccc3)Nc3nc(N)nn32)c1 (configuration not stated),0.47,3.1,5.32*,7.5,2.1
O=C(NCc1ccccc1C(F)(F)F)C1CC(c2ccc(C(F)(F)F)cc2)=NO1 (configuration not stated),-0.704,·,·,·,·
Cc1nc2ccc(S(=O)(=O)NC(C(=O)N3CCC(C)CC3)C(C)C)cc2s1 (configuration not stated),0.023,2.2,·,5.8,-3.2
CCC1=Nc2cc(C(=O)NCCCOC(C)C)ccc2Sc2ccccc21,-7.17*,·,·,·,·
COc1ccc2c(CC(=O)OCC(=O)c3ccc(F)cc3)coc2c1,0.511,-2.2,0.0246,0.4,8.4
COc1ccc(-c2nc(-c3ccc(C(=O)O)cc3)no2)cc1,-0.00671,·,·,·,·
Cc1ccc(-n2c(SCc3ccc(C#N)cc3)nnc2-c2ccccn2)cc1,-7.73*,1.6,-4*,8.2,1.7
Cn1c(=O)c(C(=O)CCl)c(N)n(CC2CC2)c1=O,-1.12,·,·,·,·
Cc1ccc2[nH]c(=O)c(CN(Cc3ccco3)C(=O)c3cccs3)cc2c1,0.00544,3.4,-1.08,5.0,-6.0
CCCn1c(C)nc2c(c1=O)c1nc3ccccc3nc1n2-c1ccc2c(c1)OCCO2,·,-5.8,0.042,0.8,-5.0
CCOC(=O)N1CCC2(CC1)C(C#N)=C(N)Oc1n[nH]c(CSc3ccc(C)cc3)c12,0.145,-3.7,-4.59*,-3.7,-3.3
Cc1c(C#N)c2ccccc2n1CC(=O)O,·,3.2,0.0584,12.0,2.0
Cc1c(-c2nc(N)nc(Nc3ccccc3)n2)oc2ccccc12,0.0534,-8.3,3.08,2.5,18.5*
CCOc1ccc2[nH]c(=O)c(C(c3nnnn3Cc3ccco3)N3CCCC(C)C3)cc2c1 (configuration not stated),2.49*,1.1,-0.495,8.6,10.3
COCCCNC(=O)C1CCCN(S(=O)(=O)c2ccc(C)cc2)C1 (configuration not stated),0.981,·,·,·,·
COc1cccc(N2C(=O)C(CC(=O)Nc3ccc(F)cc3)N(C3CCCCC3)C2=O)c1 (configuration not stated),0.488,-1.2,-0.0043,-0.7,-0.3
Cc1cc(C)c2c(=O)[nH]c(SCC(=O)Nc3ccccc3)nc2n1,0.406,0.6,1.26,10.7,0.7
Cc1cccn2c(=O)c3cc(C#N)c(=NC(=O)c4ccncc4)n(CCCOC(C)C)c3nc12,2.36*,4.3,-0.154,9.8,-4.8
Cc1nn(C)cc1CN(C)C(=O)c1nn2c(c1Cl)NC(c1cccs1)CC2C(F)(F)F (configuration not stated),3.54*,5.8,-0.579,6.6,2.7
SMILES,hDAT+cocaine,ROCK2 inh,D1 mod,PKA inh,JNK3 inh
CC(=O)NC(C)C(c1cccs1)N1CCN(c2ccccc2)CC1 (configuration not stated),-0.791,-4.8,-0.949*,-0.1,-2.7
CCC1CCCCN1CCCNC(=O)c1cn(CC(C)C)c(=O)c2cc(OC)c(OC)cc12 (configuration not stated),-7.21*,·,-0.524,5.6,·
Cc1cc([N+](=O)[O-])cnc1NC(C)c1ccccc1 (configuration not stated),-0.156,·,·,·,·
O=C(Nc1nccs1)c1ccc(Br)o1,1.26,4.4,·,11.3,18.1*
CCC(C(=O)OCC(=O)Nc1c(C)n(C)n(-c2ccccc2)c1=O)c1ccccc1 (configuration not stated),0.405,·,-0.0219,9.3,·
Cc1sc2ncnc(NCc3ccco3)c2c1C,·,3.7,-0.528,8.6,0.5
CCN1CCN(c2cc(C)c3cc(NC(=O)c4ccc5c(c4)OCO5)ccc3n2)CC1,0.737,7.0,-4.97*,-1.9,-4.9
COc1ccc(N(CC(=O)NC2CCCC2)C(=O)Cn2nnc(-c3ccc(C)cc3)n2)cc1,2.5*,-2.7,-0.694,-9.9,-2.5
O=C(c1ccccn1)N(Cc1cc2ccccc2[nH]c1=O)C1CCCCC1,2.9*,5.1,0.271,11.7,4.9
c1coc(CNc2ncnc3nc[nH]c23)c1,0.0862,25.2*,0.585,17.2,-3.8
O=C(O)c1cccc(NC(=S)NC(=O)C(c2ccccc2)c2ccccc2)c1,1.92,·,·,·,·
O=C(CCn1c(=O)oc2ccccc21)NCCN1CCOCC1,-0.846,5.0,-0.126,2.2,0.1
